Sampled rows, rich in hits. Any-hit rate of the full collection: about 10%.
HP1b chromo inh = inhibitors of HP1-beta chromodomain binding to methylated histone tails. AID 540317. AlphaScreen HP1-beta / biotin-H3K9me3 peptide binding. 390,000 tested, 0.56% active. Potency, µM (titrated, usually from 114 µM), for inactives: top-dose activity change, negative = inhibition, usual class: inhibitors. P83916; also: nearly all actives have a fitted effect of over 70% in size
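AlphaScreen: HP1-beta (50 nM) preformed 30 min with biotin-H3(1-18)K9me3 peptide (50 nM) in PBS pH 7.4, 0.01% Tween-20. Compound added for 30 min at RT, then streptavidin donor/nickel chelate acceptor beads (10 ug/mL) for 30 min.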
GLS inh = inhibitors of human glutaminase (GLS) | O94925 | GLS enzymatic activity, qHTS titration | Potency, µM (top dose mostly 45.5 µM), for the others: top-dose activity change, negative = inhibition, usual class: inhibitors | 410,000 tested, 0.21% active; also: % is scaled to controls: 0 for no effect and ±100 for the full control effect
Target sequence (O94925 whole entry, looked up): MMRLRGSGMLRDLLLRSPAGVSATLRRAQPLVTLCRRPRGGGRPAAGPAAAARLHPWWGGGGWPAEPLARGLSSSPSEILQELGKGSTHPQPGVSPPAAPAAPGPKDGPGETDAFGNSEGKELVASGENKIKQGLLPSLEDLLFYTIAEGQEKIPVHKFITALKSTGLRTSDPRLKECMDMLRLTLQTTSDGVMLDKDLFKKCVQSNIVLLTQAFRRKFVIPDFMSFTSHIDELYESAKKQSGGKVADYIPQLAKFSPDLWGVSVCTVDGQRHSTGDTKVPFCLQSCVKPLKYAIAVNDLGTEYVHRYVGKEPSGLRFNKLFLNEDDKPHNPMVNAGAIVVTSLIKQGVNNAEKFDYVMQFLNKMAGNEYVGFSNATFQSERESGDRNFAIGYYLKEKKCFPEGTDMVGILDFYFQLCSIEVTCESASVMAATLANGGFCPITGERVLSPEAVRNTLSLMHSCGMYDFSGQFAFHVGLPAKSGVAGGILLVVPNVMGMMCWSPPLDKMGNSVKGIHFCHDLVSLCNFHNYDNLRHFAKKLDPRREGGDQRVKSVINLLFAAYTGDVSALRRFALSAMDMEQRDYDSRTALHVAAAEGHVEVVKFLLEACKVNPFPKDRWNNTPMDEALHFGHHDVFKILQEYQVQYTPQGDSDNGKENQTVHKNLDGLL
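Assay buffer: 45 mM KH2PO4 pH 8.2, 0.02% Tween-20. hKGA acts on L-glutamine (1 mM solution added); product glutamate is reported by an oxidase/peroxidase Amplex Red coupling, with fluorescence taken at baseline and 30 min.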
BAZ2B inh = BAZ2B (human) inhibition | AlphaScreen BAZ2B-H3K14Ac peptide displacement | Potency, µM (series often up to 114 µM), without a hit: at the highest dose activity change, negative = inhibition, actives largely listed as inhibitors | 360,000 tested, 4.4% active; also: % is scaled to controls: 0 for no effect and ±100 for the full control effect; nearly all actives have a fitted effect of over 60% in size
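Inhibition is scored as reduced AlphaScreen emission. The BAZ2B/b-H3(5-23)K14Ac complex (50 nM each) in PBS pH 7.4, 0.01% Tween-20 meets compound (up to 110 uM) for 30 min at RT before bead addition.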
JMJD2A Tudor = blocks the human JMJD2A Tudor domain. Potency, µM (highest dose often 114 µM), inactives show at the highest dose activity change, negative = inhibition, actives largely listed as inhibitors. AID 504339. O75164. 390,000 tested, 4.4% active. AlphaScreen JMJD2A-Tudor / H3K4me3 peptide binding; also: % is scaled to controls: 0 for no effect and ±100 for the full control effect; nearly all actives have a fitted effect of over 50% in size
G9a block = blocks human histone lysine methyltransferase G9a. Q96KQ7. G9a H3K9 monomethylation, AlphaScreen, 2 h. Potency, µM (highest dose often 102 µM), for inactives: at the top dose activity, negative = inhibition, usual class: inhibitors. 350,000 tested, 8.8% active. AID 504332; also: % is scaled to controls: 0 for no effect and ±100 for the full control effect; nearly all actives have a fitted effect of over 75% in size
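Signal arises when biotinylated H3K9 peptide, once monomethylated, bridges streptavidin donor and antibody-captured acceptor beads. Enzyme at 20 nM was preincubated 15 min with test compounds; peptide 500 nM and SAM 20 uM then reacted for 2 h.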
Active calls of the source: *; ? = inconclusive; · = no result given; [ ] = remark or other dose. Calls follow the shape of the dose curve; as a rule, active = well fitted curve in the direction sought with a large enough effect; inconclusive = small, poorly fitted or top-dose-only effect, or another doubt; inactive = no such curve, though single readings can be large; an effect the other way counts as inactive or inconclusive. Potency is read from the fitted curve at half-maximal effect.

SMILES	HP1b chromo inh	GLS inh	BAZ2B inh	JMJD2A Tudor	G9a block
CC(C)(C)C(=O)Nc1cc(S(=O)(=O)N2CCCCC2)ccc1N1CCCCC1	28.2%	-10.0%	1.8%	-20.6%	39.8µM*
CCc1ccc(NC(=O)c2ccc3c(c2)C(=O)N(Cc2ccco2)C3=O)cc1	20.0%	-10.9%	?	?	50.1µM*
CN1CCC(N(C)S(=O)(=O)c2ccc(NC(=O)COc3ccc(F)cc3)cc2)CC1	2.7%	2.4%	?	-20.3%	11.2µM*
C=C(C)C(=O)Nc1cccc(C2=NOC3(C2)C[C@@H](C(N)=O)N(C(=O)/C=C/CC)C3)c1 (stereo partly specified)	10µM*	-22.9%	7.08µM*	10µM*	?
Cc1ccccc1Nc1nc(CSc2nnnn2-c2ccccc2)cs1	6.3%	5.0%	-6.2%	-25.8%	39.8µM*
Cc1ccc(/C=C/C(=O)Nc2cccc(S(=O)(=O)N3CCOCC3)c2)o1	50.1µM*	-12.1%	-32.0%	-28.1%	8.91µM*
CC1=C(C(=O)Nc2ccccc2)C(c2ccc(C)o2)n2c(s/c(=C/c3ccccc3)c2=O)=N1 (stereo unspecified)	41.8%	-12.5%	1.6%	-5.6%	-8.2%
Cc1cc(OC(C)C(=O)N2CCN(CCc3ccccn3)CC2)ccc1Cl (stereo unspecified)	44.8%	-1.8%	-12.2%	-15.6%	-29.4%[59 µM]
CCOC(=O)c1nnc(-c2ccc(C)cc2)nc1Sc1ccccc1Cl	0.1%	3.6%	-26.8%	?	?
CCOc1ccc(NCc2cccn2-c2nnc(N3CCC(C(=O)NCCCN4CCCCC4CC)CC3)s2)cc1 (stereo unspecified)	-16.8%[57 µM]	4.8%	?	28.2µM*	50.1µM*
O=C(NNC(=O)C1C2CCCCC21)c1coc(=O)c(Br)c1 (stereo unspecified)	28.6%	-1.3%	?	-22.1%	44.7µM*
N#CCC(=O)Nc1ccc(C(=O)OCC(=O)N2CCN(C(=O)c3ccco3)CC2)cc1	7.6%	4.4%	·	?	·
O=C(CSc1nnc(-c2cccnc2)o1)Nc1cccc(Cl)c1	28.6%	2.2%	-8.4%	-7.5%	44.7µM*
CN(C)c1ccc(/C=c2\sc3nc(-c4ccccc4)nn3c2=O)cc1	·	·	1.5%	·	11.1%[12.7 µM]
CCOC(=O)c1c(S(=O)(=O)N2CCC(C(=O)Nc3cccc(C)n3)CC2)c(C)n(C)c1C	25.3%	1.2%	1.0%	-5.0%	3.1%[59 µM]
CCOC(=O)CC1(C)NC(C(=O)O)C(C)(C)S1 (stereo unspecified)	-12.8%	20.6%	·	5.01µM*	·
CCN(CC)CCOC(=O)c1ccc(N/C=C(/C#N)c2nc(-c3cc4ccccc4oc3=O)cs2)cc1	17.8µM*	4.6%	-1.9%	?	1.58µM*
COC(=O)c1c(C)c2c(C)cc3ccccn3c-2c1C(=O)OC	?	11.6%	?	?	?
O=C(Nc1ccc(N2CCCCC2)cc1)c1ccc2c(c1)OCCO2	4.8%	-0.4%	-9.7%	?	3.55µM*
CCCN(CCC)C(=O)c1nn(C)c2c1CSc1ccc(C)cc1-2	-3.4%	-6.1%	10.4%	7.6%	-17.7%[59 µM]
CCOC(=O)c1c(C)c(C(=O)NCc2ccco2)c(C)n1Cc1ccccc1	-31.0%	-14.6%	?	35.5µM*	?
CCOc1ccc(C(=O)c2cn(Cc3ccc(OC)cc3)c3cc(OC)c(OC)cc3c2=O)cc1	41.9%	-5.3%	-1.3%	-26.3%	0.4%[59 µM]
O=C1NC2(CCCCC2)C(=O)N1/N=C/c1ccc(O)cc1O	-18.5%	20.1%	?	-15.3%[11.4 µM]	3.98µM*
COc1ccccc1NC(=O)c1c(NCc2ccc(OC)c(OC)c2OC)sc2c1CCC2	11.2%	3.0%	-6.1%	-30.8%	?
Brc1ccc(-c2nn3c(-c4ccco4)nnc3s2)o1	1.8%	-11.2%	50.1µM*	?	14.1µM*
SMILES	HP1b chromo inh	GLS inh	BAZ2B inh	JMJD2A Tudor	G9a block
OC[C@@H]1CN(Cc2ccccc2)C[C@H](n2cnc3c(NC4CCCC4)ncnc32)O1	·	-6.0%	·	·	·
CC(C)=CCC12Oc3cc(O)ccc3C1(O)Oc1cc(O)c([C@H]3C=C(C)CC(c4ccc(O)cc4O)[C@H]3C(=O)c3ccc(O)cc3O)c(O)c1C2=O (stereo partly specified)	-11.2%	-9.0%	·	39.8µM*	·
O=C(Cn1ncc(Cl)c(Cl)c1=O)N1CCN(S(=O)(=O)c2ccc3ccccc3c2)CC1	35.6%	-9.1%	11.2%	-4.2%	44.7µM*
CSCCC(C(=O)Nc1c(C)cccc1C)N1CCN(c2ccc(F)cc2)CC1 (stereo unspecified)	·	25.5%	·	·	·
Cc1ccccc1-c1cc(C(=O)NCc2cccc(Br)c2)nn1CC1CC(c2cccc([N+](=O)[O-])c2)=NO1 (stereo unspecified)	16.2%	5.4%	·	-27.3%	·
Oc1ccc(-c2nc3ccc4ccccc4c3c3c2CCC3)cc1O	?	-11.3%	50.1µM*	?	?
Cc1cccc(S(=O)(=O)NC(=O)C2(C)CCN2C(=O)Cc2ccc(-c3ccccc3)cc2)c1 (stereo unspecified)	·	14.1%	·	·	·
NC(=S)c1ccc[n+]([C@@H]2O[C@@H](COP(=O)([O-])OP(=O)(O)OC[C@H]3O[C@@H](n4cnc5c(N)ncnc54)[C@H](OP(=O)(O)O)[C@H]3O)C(O)C2O)c1 (stereo partly specified)	·	·	·	·	17.8µM*
O=C(Nc1ccccc1C(=O)O)/C(=C/c1ccc(Cl)cc1Cl)NC(=O)c1ccco1	10.5%	10.4%	-12.9%	-11.1%	·
CC(C(=O)Nc1ccccc1C(F)(F)F)n1nnc2sc3c(c2c1=O)CCCC3 (stereo unspecified)	-2.6%	-1.3%	-17.3%	-19.8%	14.1µM*
Cc1cc(-c2nnc3n2N=C(c2ccccc2)CS3)n[nH]1	14.7%	23.0%	-21.8%	?	44.7µM*
CCc1ccc(OCC(=O)Nc2ccc(Cl)c(-c3nc4ncccc4o3)c2)cc1	38.5%	-10.1%	2.0%	-14.4%	-3.3%[59 µM]
COc1ccc(-n2c(C)nc3cc(C(=O)NCc4ccc5c(c4)OCO5)ccc32)cc1	0.6%	8.1%	-36.7%	-4.6%[57.1 µM]	-20.6%
O=c1c(N2CCOCC2)coc2ccccc12	90.5%	-1.8%	-11.9%	-9.7%	3.55µM*
CCCCN(C)CC(O)Cn1cc(/C=C/C(=O)c2ccc(C)cc2)c2ccccc21 (stereo unspecified)	-0.2%	10.9%	?	50.1µM*	-38.3%[59 µM]
COc1cc(/C=N\N=C2/SC(CC(=O)O)C(=O)N2c2ccc(O)cc2)ccc1O (stereo unspecified)	6.1%	-22.9%	11.8%	-9.6%	-5.0%
O=C(COC(=O)c1ccccc1O)NCCCc1ccccc1	4.0%	0.6%	19.7%	79.4µM*	-31.6%
CCOC(=O)/C(N=Nc1ccc(C(=O)O)cc1[N+](=O)[O-])=C(\C)O	42.2%	-4.5%	·	1.3%	?
O=C(Cc1ccc(Cl)cc1)NNC(=S)NC(=O)c1cccnc1	18.8%	24.5%	12.1%	-27.6%	·
c1ccc(Nc2nc(N3CCOCC3)nc(N3CCOCC3)n2)cc1	10.5%	-0.8%	10.9%	-13.4%	?
